Reference: PubChem BioAssay

These molecules were tested against Follistatin (Homo sapiens) (UniProt P19883) (assay: FST protein binding to printed compounds – biochemical, small-molecule microarray, 635/667 nm fluorescence, primary screen (AID 1132)). Settings: 635 nm fluorescence, higher = more signal.
Follistatin (Homo sapiens), sequence (P19883 whole entry, looked up): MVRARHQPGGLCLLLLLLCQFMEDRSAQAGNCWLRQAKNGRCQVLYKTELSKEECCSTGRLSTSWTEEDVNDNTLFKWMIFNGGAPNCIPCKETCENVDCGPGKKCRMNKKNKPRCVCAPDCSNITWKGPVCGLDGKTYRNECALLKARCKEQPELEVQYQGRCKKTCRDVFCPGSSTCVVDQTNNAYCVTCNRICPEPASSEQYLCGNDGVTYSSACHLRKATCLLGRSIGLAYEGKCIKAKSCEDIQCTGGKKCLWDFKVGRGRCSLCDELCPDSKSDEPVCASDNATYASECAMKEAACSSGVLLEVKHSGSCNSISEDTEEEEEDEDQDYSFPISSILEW
`CO[C@H]1O[C@H](CO)[C@@H](OC(=O)Nc2ccccc2)[C@H](OC(=O)Nc2ccccc2)[C@@H]1OC(=O)Nc1ccccc1` was tested, and the composite z-score was 1.3.
`COc1ccc(CCNC(=O)[C@@]2(Sc3ccc(C)cc3)CC(=O)N(C3Cc4ccccc4C3)[C@@H]2c2ccc(CO)cc2I)cc1` showed a composite z-score of -0.816.
For `CCCCCN1CC=CC23O[C@@H]4C=CCCOC(=O)C4[C@H]2C(=O)N(CCCCCO)[C@@H]3C1=O` (stereo not given in full), the composite z-score was -1.03.
Work on `COc1cc2c(cc1OC)CN(C(=O)[C@H]1[C@@H]3C(=O)O[C@@H](c4ccccc4)[C@@H](c4ccccc4)N3[C@@H](c3ccc(O)cc3)[C@]13C(=O)Nc1ccc(C#CCCO)cc13)CC2` yielded a composite z-score of 1.12.
`CN1C=C(C(=O)OCCS(C)(=O)=O)C(C(=O)OCCS(C)(=O)=O)=CC(c2ccc(CO)cc2)=CC1C1CC1` (stereo not given) showed a composite z-score of 0.126.
For `C=C[C@H](CO[Si](CC)(CC)CC)N(Cc1ccc(OC(C)=O)c(OC)c1)S(=O)(=O)c1ccc(Br)cc1`, the composite z-score was 1.28.
With `C[N+](C)(C)CCCCCCNC(=O)[C@@H]1C[C@@H]2C(=O)N[C@@H](Cc3ccccc3)C(=O)N2[C@@H]1c1cccc(OCCO)c1` the composite z-score was 1.34.
Work on `NC(=O)[C@@H]1[C@H]2C(=O)O[C@H](c3ccccc3)[C@H](c3ccccc3)N2[C@H](c2ccc(O)cc2)[C@@]12C(=O)Nc1ccccc12` yielded a composite z-score of -0.5.
`C=C(CCCC)/C(=C/C[C@@H](OC(C)=O)c1ccc(OCCO)cc1)c1cnc2ccccc2c1` was tested, and the composite z-score was 1.12.

These molecules were tested against Fibroblast growth factor 2 (Homo sapiens) (UniProt P09038) (assay: basic fibroblast growth factor binding to printed compounds – biochemical, small-molecule microarray, 635/667 nm fluorescence, primary screen (AID 1133)). Settings: FGF2, fluorescence 635/667, higher = more signal.
Fibroblast growth factor 2 (Homo sapiens), sequence (P09038 whole entry, looked up): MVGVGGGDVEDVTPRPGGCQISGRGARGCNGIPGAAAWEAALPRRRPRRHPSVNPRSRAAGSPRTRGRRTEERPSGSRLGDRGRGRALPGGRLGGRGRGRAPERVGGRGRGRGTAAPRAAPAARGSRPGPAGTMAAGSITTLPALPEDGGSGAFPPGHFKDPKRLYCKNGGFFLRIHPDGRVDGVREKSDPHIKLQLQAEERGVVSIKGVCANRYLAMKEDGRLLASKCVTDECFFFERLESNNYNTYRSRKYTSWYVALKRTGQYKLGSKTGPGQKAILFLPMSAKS
In the case of `CC(C)=CCN[C@H](CO)c1ccccc1`, the composite z-score was 0.314.
In the case of `CCCC#C[Si](O[C@H](CC)c1cn(Cc2cccc(Cl)c2)nn1)(C(C)C)C(C)C`, the composite z-score was 0.54.
In the case of `C=CCOC(=O)[C@H]1[C@@H]2C(=O)O[C@@H](c3ccccc3)[C@@H](c3ccccc3)N2[C@@H](c2ccc(OCCOC(=O)[C@H]3C[C@H]4C(=O)N[C@@H](CCCCNC(C)=O)C(=O)N4[C@H]3c3cccc(OCCO)c3)cc2)[C@]12C(=O)Nc1ccccc12`, the composite z-score was 1.53.
For `C=C(COC)/C(=C/C[C@@H](OC(=O)c1ccncc1)c1ccc(CO)o1)c1cc(C(=O)OC)ccc1OC`, the composite z-score was 1.92.
In the case of `CC(C)C(=C=CC[C@@H](O)c1ccc(OCCO)cc1)C[C@@H](O)COCc1ccccc1`, the composite z-score was 1.46.
`CCCCCCc1nc(-c2cc(C)c(OC)c(C)c2)cc2c1[Si](C(C)C)(C(C)C)OC2` showed a composite z-score of -0.143.
`COc1cc2c(cc1O)C(C1CC1)N(Cc1sc3ccccc3c1Cl)CC2` (stereo not given) was tested, and the composite z-score was 0.124.
In the case of `COCCOC(=O)N1C(=O)[C@@]2(c3cc(C#CCC(C(=O)OC)C(=O)OC)ccc31)[C@H](C(=O)N1CCN(c3ncccn3)CC1)[C@H]1C(=O)O[C@H](c3ccccc3)[C@H](c3ccccc3)N1[C@@H]2c1ccccc1OCCO`, the composite z-score was 1.29.
For `C[C@H]1NC(=O)[C@@]23C(=O)N[C@@H](Cc4ccccc4)C2[C@H](C)[C@@]2(C)O[C@H]2C3/C=C/C/C=C\CNC(=O)[C@@H]2CCCN2C1=O` (stereo not given in full), the composite z-score was 0.692.
`CCOC(=O)C[C@H]1[C@H](OC(=O)c2ccc(C(=O)c3ccccc3)cc2)[C@@H](NC(=O)c2ccc3ccccc3n2)c2cc(OCCCO)ccc2N1C(=O)c1ccccc1` was tested, and the composite z-score was 0.674.
In the case of `CCCC[C@@H]1C[C@H]1[C@@H](NC(=O)c1cccs1)c1ccc(-c2ccccc2)cc1`, the composite z-score was -0.292.
`COC(=O)[C@@]1(Cc2ccc(OC)cc2)[C@H]2c3cc(C(=O)N4CCCC4)n(Cc4ccc(O)c(OC)c4)c3C[C@H]2CN1C(=O)c1ccccc1` gave a composite z-score of -0.1.
Work on `[N-]=[N+]=NCc1ccccc1C[C@]1(C(N)=O)COC(c2ccc(OCCCO)cc2)=N1` yielded a composite z-score of 0.261.
Work on `C=C(COC)C(=O)CC[C@@H](OC(C)=O)c1ccc(CO)o1` yielded a composite z-score of 1.32.
`O=C1c2ccccc2[C@](Cc2ccccc2I)(C(=O)NCCN2CCOCC2)[C@H](c2ccc(CO)cc2)N1Cc1ccccc1Cl` was tested, and the composite z-score was 1.23.
`COCCCNC(=O)[C@]1(CCC(=O)OC(C)(C)C)N=C(c2ccc(OCCCO)cc2)O[C@@H]1c1ccccc1CN=[N+]=[N-]` gave a composite z-score of 1.09.
With `C=CCNC(=O)[C@@H]1[C@H]2C(=O)O[C@H](c3ccccc3)[C@H](c3ccccc3)N2[C@H](c2ccc(OCCO)cc2)[C@@]12C(=O)Nc1ccc(C#CCC(C(=O)OC)C(=O)OC)cc12` the composite z-score was 0.582.
Work on `COc1cc2c(cc1OC)CN(C(=O)[C@@H]1[C@H]3C(=O)O[C@H](c4ccccc4)[C@H](c4ccccc4)N3[C@H](c3ccccc3OCCO)[C@@]13C(=O)Nc1ccc(C#CCCO)cc13)CC2` yielded a composite z-score of 0.409.
`C=CCC(OC(C)=O)[C@@H]1[C@@H](N(Cc2cc3ccccc3o2)C(=O)c2cccc3ccccc23)c2cc(OCCCO)ccc2N1C(=O)c1ccc(-c2ccccc2)cc1` (stereo not given in full) showed a composite z-score of 0.401.
With `COC(=O)[C@@]1(Cc2ccc(F)cc2)[C@H]2c3cc(C(=O)N4CCCC4)n(CCCNc4ncc(C(F)(F)F)cc4Cl)c3C[C@H]2CN1C(=O)c1ccccc1` the composite z-score was -0.903.
`CC(C)N1C(=O)c2ccccc2[C@](C)(C(=O)NCCN2CCOCC2)[C@@H]1c1ccc(CO)cc1` showed a composite z-score of -0.574.
`CC(C)C(=C=CC[C@@H](O)c1ccc(OCCO)cc1)C[C@@H](O)c1ccccn1` gave a composite z-score of 1.78.
Molecule `CO[C@H]1O[C@H](CO)[C@@H](OC(=O)Nc2ccc(Oc3ccccc3)cc2)[C@H](OC(=O)Nc2ccc3c(c2)OCO3)[C@H]1OC(=O)Nc1ccc2c(c1)OCO2` has a composite z-score of 0.957.
With `C=CCOC(=O)[C@H]1[C@@H]2C(=O)O[C@@H](c3ccccc3)[C@@H](c3ccccc3)N2[C@@H](c2ccc(OCCOC(=O)[C@@H]3C[C@@H]4C(=O)N[C@@H](CC(C)C)C(=O)N4[C@@H]3c3ccc(O)cc3)cc2)[C@]12C(=O)Nc1ccccc12` the composite z-score was 1.83.
Molecule `O=C(c1ccccc1)N1C(=O)[C@]2(COC(c3ccc(OCCCO)cc3)=N2)Cc2ccccc21` has a composite z-score of 1.1.
In the case of `CCCc1cc2c(n1Cc1cc(F)cc(F)c1)C(C)C1CN(C(=O)c3ccccc3)C(C)(C(=O)OC)C21` (stereo not given), the composite z-score was -0.48.
`O=C(c1ccccc1)N1C(=O)[C@@]2(Cc3ccccc31)N=C(c1ccc(OCCCO)cc1)O[C@H]2c1ccccc1` gave a composite z-score of 1.45.
With `CO[C@H]1O[C@H](CO)[C@@H](OC(=O)Nc2ccccc2)[C@H](OC(=O)Nc2ccccc2)[C@@H]1OC(=O)Nc1ccccc1` the composite z-score was 0.412.
In the case of `COc1ccc(CCNC(=O)[C@@]2(Sc3ccc(C)cc3)CC(=O)N(C3Cc4ccccc4C3)[C@@H]2c2ccc(CO)cc2I)cc1`, the composite z-score was -0.944.
`CCCCCN1CC=CC23O[C@@H]4C=CCCOC(=O)C4[C@H]2C(=O)N(CCCCCO)[C@@H]3C1=O` (stereo not given in full) gave a composite z-score of -0.347.
For `COc1cc2c(cc1OC)CN(C(=O)[C@H]1[C@@H]3C(=O)O[C@@H](c4ccccc4)[C@@H](c4ccccc4)N3[C@@H](c3ccc(O)cc3)[C@]13C(=O)Nc1ccc(C#CCCO)cc13)CC2`, the composite z-score was 0.0827.
In the case of `CN1C=C(C(=O)OCCS(C)(=O)=O)C(C(=O)OCCS(C)(=O)=O)=CC(c2ccc(CO)cc2)=CC1C1CC1` (stereo not given), the composite z-score was -0.101.
`C=C[C@H](CO[Si](CC)(CC)CC)N(Cc1ccc(OC(C)=O)c(OC)c1)S(=O)(=O)c1ccc(Br)cc1` gave a composite z-score of 0.913.
`C[N+](C)(C)CCCCCCNC(=O)[C@@H]1C[C@@H]2C(=O)N[C@@H](Cc3ccccc3)C(=O)N2[C@@H]1c1cccc(OCCO)c1` showed a composite z-score of 1.45.
`NC(=O)[C@@H]1[C@H]2C(=O)O[C@H](c3ccccc3)[C@H](c3ccccc3)N2[C@H](c2ccc(O)cc2)[C@@]12C(=O)Nc1ccccc12` showed a composite z-score of -1.17.
`C=C(CCCC)/C(=C/C[C@@H](OC(C)=O)c1ccc(OCCO)cc1)c1cnc2ccccc2c1` showed a composite z-score of 0.502.
